The record followed here is PubChem BioAssay (NCI).

Each structure is given as a SMILES string. About 83,000 compounds went through this panel and 20% of them were active in at least one assay; those are over-represented in the sample as a whole.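 Interpretation: 100, growth as untreated; towards 0, rising growth inhibition; 0, no net growth; 0 to -100, cell death. Compounds scoring below 10 were considered active.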 Active and inactive are the calls of the source.

The assay relates to MDA-MB-468 breast. The experiment in a line: NCI-60 one-dose screen, 48 h (100 = growth as untreated, 0 = no growth, -100 = all killed). As to conditions: 10 µM unless noted.
Regarding `COC(=O)C1NC(=S)N(c2ccc(Cl)cc2)C1/C=C/c1ccccc1` (stereo not given), the growth was 108% (inactive).
As to `COc1ccc(S(=O)(=O)Nc2cc(/C=C\c3cc(OC)c(OC)c(OC)c3)cc(OC)c2OC)cc1`, the growth is 19.5% (inactive).
Take `COc1ccc(-c2c[nH]c(C(=O)O)c2-c2cc(OC)c(OC)c(OC)c2)cc1`: the growth was 11.8% (inactive).
Take `COc1cnc2c(c1)C(=O)c1c-2n(CCCN2CCNCC2)c(=O)c2cc(Cl)ccc12`: the growth was 65.8% (inactive).
For the compound `O=C(N/N=C/c1ccc(O)c(O)c1)c1sc2ccccc2c1Cl`, the growth is 88.8% (inactive).
